# Sampled rows, rich in hits. Any-hit rate of the full collection: about 8%.
# MCF10A rerep: DNA re-replication induction in MCF 10a cells | MCF 10A DNA re-replication, Hoechst nuclear intensity, 48 h | AID 624296 | Potency, µM (top dose mostly 46.1 µM), inactives show at the highest dose activity, positive = re-replication, hits mostly activators | 2.9% of 350,000 active; note: % of control where 0% means no effect; nearly all actives have a fitted effect of over 50% in size
# SW480 rereplic: DNA re-replication induction in SW480 cells | AID 624297 | 1.8% of 340,000 active | SW480 DNA re-replication, Hoechst DNA content imaging, 48 h | Potency, µM (doses to about 46.1 µM), for the others: top-dose re-replication activation, most hits filed as activators; note: % of control where 0% means no effect; nearly all actives have a fitted effect of over 55% in size
#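 Readout is total intensity of Hoechst-stained nuclei, excited at 405 nm and collected at 500-530 nm. Compound treatment lasted 48 hr at 37 C in 5% CO2 before staining.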
# KB-V1 cytotox: KB-V1 MDR subline cytotoxicity | KB-V1 MDR cells viability, CellTiter-Glo, 72 h | 3.4% of 400,000 active | Potency, µM (doses to about 46.1 µM), actives largely listed as cytotoxic; note: % is set by controls: 0 for no effect and ±100 for the full control effect; nearly all actives have a fitted effect of over 60% in size
#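 Compound-treated KB-V1 multidrug-resistant cells, 72 h, 37 degrees C; viability by CellTiter-Glo. Fitted qHTS curves give the values.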
# HT1080NT lethal: kills 2HG-producing HT-1080-NT fibrosarcoma cells; 1.6% of 360,000 active; AID 686970; HT-1080-NT fibrosarcoma viability, CellTiter-Glo ATP luminescence, 48 h; Potency, µM (top dose mostly 46.1 µM), without a hit: top-dose activity, negative = less viability, actives largely listed as cytotoxic;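 note: NT is the 2HG producing partner of a matched IDH1 knockdown line; 0% = DMSO-treated cells and -100% = media-only wells without cells; nearly all actives have a fitted effect of over 55% in size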
#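 HT-1080-NT fibrosarcoma cells (2HG-overproducing), 750 cells/well in RPMI with 5% FBS, dosed after 2 h and incubated 48 h at 37C. CellTiter-Glo luminescence normalized to DMSO and no-cell wells; concentration-response curves fitted and classed.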
# HT1080 IDH1KD tx: kills HT-1080 cells with IDH1 knockdown. HT-1080 IDH1 knockdown viability, ATP luminescence, 48 h. Potency, µM (titrated, usually from 46.1 µM), for inactives: at the highest dose activity, negative = toxicity, actives largely listed as cytotoxic. 2% of 360,000 active. AID 686971;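 note: 0% = DMSO wells and -100% = cell-free medium wells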
#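 Using the IDH1-knockdown HT-1080 line run in the same batch and compound series as the NT line, viability after 48 h at 37 °C was determined by CellTiter-Glo luminescence and expressed as % activity.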
# KB-3-1 tox: KB-3-1 parental cell cytotoxicity; KB-3-1 viability, CellTiter-Glo ATP luminescence, 72 h; Potency, µM (series often up to 46.1 µM), actives largely listed as cytotoxic; 1.4% of 400,000 active; note: % is set by controls: 0 for no effect and ±100 for the full control effect; nearly all actives have a fitted effect of over 60% in size
#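 Luminescent ATP read-out (CellTiter-Glo) measures survival of drug-naive KB-3-1 cells after 72 h compound exposure at 37 °C. Titration series was screened from lowest to highest concentration, with DMSO vehicle plates as background controls.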
# The depositor's hits bear a star; i = inactive; ? = inconclusive; . = no result given; [ ] = another dose, or the depositor's remark. Calls come from the whole dose curve; as a rule, active = well fitted curve in the direction sought with a large enough effect; inconclusive = small, poorly fitted or top-dose-only effect, or another doubt; inactive = no such curve, though single readings can be large; an effect the other way counts as inactive or inconclusive. Potency is the fitted concentration of half-maximal effect.
SMILES,MCF10A rerep,SW480 rereplic,KB-V1 cytotox,HT1080NT lethal,HT1080 IDH1KD tx,KB-3-1 tox
CN(CC(=O)Nc1ccc(F)cc1)C(=O)c1cccc(NS(=O)(=O)c2ccccc2)c1,-6.5%,-10.1%,i,2.7%,0.8%,i
CC(C)=CCC/C(C)=C/CNC(=O)C[C@H]1C[C@H](C(=O)N(C(C)C)C(C)C)[C@@]2(C)c3[nH]c4cc(-c5ccco5)ccc4c3CCN2C1=O,?,0.4%[9.22 µM],?,?,?,?
C[C@@H]1C[C@H](O)c2cc(Cl)ccc2N1,5.8%,-3.6%,i,-8.2%,-4.7%,i
O=C(CCSc1ccc(Br)cc1)c1ccc(O)cc1,?,0.7%,i,-1.8%,-4.4%,i
Cc1ccc(NNC(=O)CCc2ccccc2)c(C)c1,-0.4%,-7.3%,i,?,25.9µM*,i
COc1ccc(CC(N)c2csc(NC(=O)c3ccc(F)cc3)n2)cc1 (stereo not given),.,.,i,20.6µM*,?,i
CCN(CC)c1ccc(/C=C/c2ccnc3ccccc23)cc1,.,.,i,.,.,?
CC(C)COc1ccc(CSCCNC(=S)Nc2ccccc2)cc1,?,?,25.9µM*,?,?,i
N#C/C(=C\c1ccc(N2CCOCC2)o1)c1ccccc1,18.2%,?,?,?,4.47µM*,i
CCCn1c(-c2cccnc2Cl)nc2cc(Cl)c(Cl)cc21,?,26.8%,16.4µM*,-11.0%,?,i
Cc1ccc2nc(-c3ccccc3)cn2c1,-3.6%,-16.9%,10.3µM*,11.6µM*,11.6µM*,11.6µM*
CSc1nnc(C(C)(C)C)c(=O)n1/N=C/c1ccc(Cl)cc1,17.2%,?,i,25.7%,26.3%,i
CSC(=Nc1ccccc1)N=C(SCc1ccccc1)N(C)C,?,7.31µM*,5.8µM*,20.6µM*,13µM*,4.11µM*
COCCNC(=O)c1cc(-c2ccccc2OC)on1,?,?,?,?,-24.2%,9.2µM*
COc1ccc(OC)c(N(CCN2C(=O)c3ccccc3C2=O)C(=O)CCl)c1,.,.,?,?,16.4µM*,?
COC(=O)CSc1nc2cc3c(cc2cc1C)OCO3,2.5%,-7.6%,i,7.3%,14.9%,i
Cc1oc(-c2cccc(Cl)c2)nc1CSc1nncn2c1cc1occc12,.,.,i,.,.,i
CN(C)S(=O)(=O)c1cccc(C(=O)Nc2cc(Cl)cc(Cl)c2)c1,?,11.2%,?,?,?,i
COc1cc(-c2ccc3c(=O)c4ccccc4sc3c2)cc(OC)c1OC,3.66µM*,0.651µM*,i,-4.7%,-0.4%,i
Cc1nc(C(=O)Nc2ccc(Cl)cc2Cl)nn1-c1cc(OC(C)C)c(Cl)cc1Cl,?,13.2%,i,10.5%,0.8%,i
Cc1ccc(NC(=O)CCCCCCCCCCC2COCCO2)c(C)c1 (stereo not given),-47.6%,?,18.4µM*,12.2%,10.7%,i
CC(=O)Nc1cc(-c2ccc(N3CCN(C)CC3)cc2)cn2c(-c3ccccc3)cnc12,.,.,i,?,20.6µM*,i
O=C(CSc1ncnc2c1nnn2Cc1ccccc1F)N1CCN(c2ccccc2)CC1,20.6µM*,23.1%,?,11.8%,11.9%,?
Nn1c(Cc2cccc3ccccc23)nnc1SCc1ccccc1Cl,-5.9%,-2.3%,i,-6.0%,-2.7%,i
CCOC(=O)N1CCc2cc(OC)c(OC)c3c2c1cc1cc(OC)c(OC)cc13,14.6µM*,18.4µM*,2.31µM*,?,16.4µM*,4.11µM*
SMILES,MCF10A rerep,SW480 rereplic,KB-V1 cytotox,HT1080NT lethal,HT1080 IDH1KD tx,KB-3-1 tox
O=C(Cn1nnc2ccccc21)NCc1ccccc1,-7.0%,-1.7%,i,-0.3%,-0.8%,i
COc1cc2[nH]c(C(=O)N3CC(C)OC(C)C3)cc2c(OC)c1OC (stereo not given),?,5.7%,i,-9.5%,-9.8%,i
Cc1cc(=O)oc2cc(OCC(=O)Nc3ccc4[nH]c(=O)[nH]c4c3)ccc12,-1.3%,2.8%,i,8.9%,0.7%,i
COc1ccc(CN2C(=O)CCC2(C)c2nnnn2Cc2ccccc2)cc1 (stereo not given),.,.,?,1.1%,-6.5%,i
Cc1ccc(CNS(=O)(=O)c2c(C)nc3sc(C)cn3c2=O)cc1,.,.,i,.,.,i
CC(=Nc1ccccc1)C1=C(O)CSC1=O,9.6%,-3.3%,i,8.7%,-23.6%,i
COc1ccc(-c2ccc3c(N)c(C(=O)NC(C)C)sc3n2)cc1OC,18.4µM*,18.4µM*,i,-15.5%,-20.8%,?
O=C(CSCCc1ccccn1)Nc1ccccn1,24.1%,-1.8%,i,2.8%,-5.1%,?
COc1ccc(CN(CC2CCCO2)C(=O)CN2C(=O)C(C)Oc3ccc(C)cc32)cc1OC (stereo not given),?,0.7%,?,-1.6%,-5.3%,i
COc1ccc(COCC(O)CN2CC(C)OC(C)C2)cc1OC (stereo not given),-7.1%,-4.7%,i,-3.2%,17.3%,i
COc1ccc(OC)c(C2=CC(=O)C[C@H](c3ccc4c(c3)OCO4)C2)c1,?,?,?,?,?,10.3µM*
COc1ccccc1C1c2ccc3ccccc3c2Oc2ncn(CCN(C)C)c(=N)c21 (stereo not given),9.2µM*,?,?,10.3µM*,8.2µM*,?

# Compound activity as filed in PubChem.
